# Test results from ChEMBL document CHEMBL1961873, “Compounds: GSK PKIS; Assays: Nanosyn kinase panel” (2012).
# Key:
# [1] = target: Calcium/calmodulin-dependent protein kinase type II subunit alpha (Homo sapiens) (UniProt Q9UQM7); settings: at 1 µM;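 further: reported value is a mean percent inhibition of CAMK2A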
# [2] = target: Calcium/calmodulin-dependent protein kinase type II subunit delta (Homo sapiens) (UniProt Q13557); settings: at 0.1 µM
# [3] = target: Calcium/calmodulin-dependent protein kinase type II subunit delta (Homo sapiens) (UniProt Q13557); settings: at 1 µM
# [4] = target: T1, Calcium/calmodulin-dependent protein kinase type IV (Homo sapiens) (UniProt Q16566); settings: at 0.1 µM
# T1 sequence (whole entry): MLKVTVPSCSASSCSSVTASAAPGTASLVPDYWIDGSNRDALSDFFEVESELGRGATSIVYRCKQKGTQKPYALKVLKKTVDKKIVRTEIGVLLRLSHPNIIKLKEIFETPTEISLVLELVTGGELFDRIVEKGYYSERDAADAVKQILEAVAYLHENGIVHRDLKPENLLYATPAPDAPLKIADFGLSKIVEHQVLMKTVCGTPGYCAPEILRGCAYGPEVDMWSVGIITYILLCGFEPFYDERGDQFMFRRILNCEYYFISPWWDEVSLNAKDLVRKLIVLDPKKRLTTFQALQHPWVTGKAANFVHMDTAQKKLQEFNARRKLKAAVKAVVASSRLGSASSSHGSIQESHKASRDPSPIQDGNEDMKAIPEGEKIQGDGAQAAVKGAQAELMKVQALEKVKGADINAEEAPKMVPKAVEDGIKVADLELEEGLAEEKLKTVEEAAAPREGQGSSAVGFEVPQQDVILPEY
# [5] = target: T1, Calcium/calmodulin-dependent protein kinase type IV (Homo sapiens); settings: at 1 µM
# [6] = target: T2, Serine/threonine-protein kinase Chk1 (Homo sapiens) (UniProt O14757); settings: at 0.1 µM
# T2 sequence (whole entry): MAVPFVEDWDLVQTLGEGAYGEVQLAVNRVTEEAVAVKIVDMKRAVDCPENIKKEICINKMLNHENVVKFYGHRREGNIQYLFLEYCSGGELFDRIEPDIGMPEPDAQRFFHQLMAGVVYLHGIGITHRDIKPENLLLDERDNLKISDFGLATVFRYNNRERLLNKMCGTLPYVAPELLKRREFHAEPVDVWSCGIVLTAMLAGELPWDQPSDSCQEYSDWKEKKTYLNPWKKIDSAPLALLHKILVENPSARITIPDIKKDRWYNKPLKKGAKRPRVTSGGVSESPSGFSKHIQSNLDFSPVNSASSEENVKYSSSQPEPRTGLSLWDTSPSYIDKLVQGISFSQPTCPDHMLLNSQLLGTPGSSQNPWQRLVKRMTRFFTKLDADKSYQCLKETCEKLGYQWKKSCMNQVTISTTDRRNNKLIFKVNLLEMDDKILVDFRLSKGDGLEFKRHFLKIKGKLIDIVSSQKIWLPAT
# [7] = target: T2, Serine/threonine-protein kinase Chk1 (Homo sapiens); settings: at 1 µM
# [8] = target: Serine/threonine-protein kinase Chk2 (Homo sapiens) (UniProt O96017); settings: at 0.1 µM
# [9] = target: Serine/threonine-protein kinase Chk2 (Homo sapiens) (UniProt O96017); settings: at 1 µM
# [10] = target: Death-associated protein kinase 1 (Homo sapiens) (UniProt P53355); settings: at 0.1 µM
# [11] = target: Death-associated protein kinase 1 (Homo sapiens) (UniProt P53355); settings: at 1 µM
# [12] = target: T3, Serine/threonine-protein kinase DCLK2 (Homo sapiens) (UniProt Q8N568); settings: at 0.1 µM
# T3 sequence (whole entry): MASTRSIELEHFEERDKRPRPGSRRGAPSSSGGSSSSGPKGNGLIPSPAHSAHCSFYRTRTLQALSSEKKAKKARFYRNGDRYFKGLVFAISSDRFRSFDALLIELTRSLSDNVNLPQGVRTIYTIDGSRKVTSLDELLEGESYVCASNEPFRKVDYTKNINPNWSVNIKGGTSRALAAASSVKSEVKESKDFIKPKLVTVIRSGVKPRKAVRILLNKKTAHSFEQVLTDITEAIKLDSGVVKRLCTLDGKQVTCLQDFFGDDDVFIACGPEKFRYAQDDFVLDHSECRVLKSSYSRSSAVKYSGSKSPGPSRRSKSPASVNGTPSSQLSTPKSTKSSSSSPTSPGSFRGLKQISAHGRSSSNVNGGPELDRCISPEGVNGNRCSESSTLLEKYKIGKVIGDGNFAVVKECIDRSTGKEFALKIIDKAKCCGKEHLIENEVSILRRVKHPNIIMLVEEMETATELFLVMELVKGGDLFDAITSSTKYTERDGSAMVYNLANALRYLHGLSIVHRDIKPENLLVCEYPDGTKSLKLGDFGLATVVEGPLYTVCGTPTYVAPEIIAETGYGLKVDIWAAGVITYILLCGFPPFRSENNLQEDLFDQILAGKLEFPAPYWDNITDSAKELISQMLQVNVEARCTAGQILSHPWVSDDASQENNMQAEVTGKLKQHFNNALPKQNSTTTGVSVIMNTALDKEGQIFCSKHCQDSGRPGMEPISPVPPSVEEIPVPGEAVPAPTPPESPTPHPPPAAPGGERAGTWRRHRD
# [13] = target: T3, Serine/threonine-protein kinase DCLK2 (Homo sapiens); settings: at 1 µM
# [14] = target: MAP kinase-activated protein kinase 2 (Homo sapiens) (UniProt P49137); settings: at 0.1 µM
# [15] = target: MAP kinase-activated protein kinase 2 (Homo sapiens) (UniProt P49137); settings: at 1 µM
# [16] = target: MAP kinase-activated protein kinase 3 (Homo sapiens) (UniProt Q16644); settings: at 0.1 µM
# [17] = target: MAP kinase-activated protein kinase 3 (Homo sapiens) (UniProt Q16644); settings: at 1 µM
# [18] = target: Serine/threonine-protein kinase MARK1 (Homo sapiens) (UniProt Q9P0L2); settings: at 0.1 µM
# [19] = target: Serine/threonine-protein kinase MARK1 (Homo sapiens) (UniProt Q9P0L2); settings: at 1 µM
# [20] = target: MAP/microtubule affinity-regulating kinase 3 (Homo sapiens) (UniProt P27448); settings: at 0.1 µM;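 further: mean percent inhibition of MARK3 kinase activity, measured within the GSK PKIS screening panel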
# MAP/microtubule affinity-regulating kinase 3 (Homo sapiens), sequence (P27448 whole entry, looked up): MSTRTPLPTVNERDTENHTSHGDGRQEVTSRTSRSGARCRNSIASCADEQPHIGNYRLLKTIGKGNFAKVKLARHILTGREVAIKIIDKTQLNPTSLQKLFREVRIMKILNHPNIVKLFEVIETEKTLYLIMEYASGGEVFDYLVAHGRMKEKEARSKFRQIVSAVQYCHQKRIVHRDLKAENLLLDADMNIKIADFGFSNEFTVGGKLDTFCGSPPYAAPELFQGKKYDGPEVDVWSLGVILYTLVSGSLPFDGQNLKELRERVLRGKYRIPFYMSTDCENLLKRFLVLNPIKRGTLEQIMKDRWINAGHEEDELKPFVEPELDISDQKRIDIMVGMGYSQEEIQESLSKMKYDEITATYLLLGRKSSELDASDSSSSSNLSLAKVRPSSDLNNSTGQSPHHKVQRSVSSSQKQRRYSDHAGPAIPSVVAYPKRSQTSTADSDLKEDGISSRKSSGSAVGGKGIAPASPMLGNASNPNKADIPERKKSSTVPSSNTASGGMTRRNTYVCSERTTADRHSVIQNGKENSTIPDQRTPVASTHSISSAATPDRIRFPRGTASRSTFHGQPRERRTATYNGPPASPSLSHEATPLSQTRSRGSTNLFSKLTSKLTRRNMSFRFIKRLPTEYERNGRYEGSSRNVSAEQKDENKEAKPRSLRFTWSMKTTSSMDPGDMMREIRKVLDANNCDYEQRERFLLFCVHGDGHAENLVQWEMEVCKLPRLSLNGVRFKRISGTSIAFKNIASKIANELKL
# Serine/threonine-protein kinase MARK1 (Homo sapiens), sequence (Q9P0L2 whole entry, looked up): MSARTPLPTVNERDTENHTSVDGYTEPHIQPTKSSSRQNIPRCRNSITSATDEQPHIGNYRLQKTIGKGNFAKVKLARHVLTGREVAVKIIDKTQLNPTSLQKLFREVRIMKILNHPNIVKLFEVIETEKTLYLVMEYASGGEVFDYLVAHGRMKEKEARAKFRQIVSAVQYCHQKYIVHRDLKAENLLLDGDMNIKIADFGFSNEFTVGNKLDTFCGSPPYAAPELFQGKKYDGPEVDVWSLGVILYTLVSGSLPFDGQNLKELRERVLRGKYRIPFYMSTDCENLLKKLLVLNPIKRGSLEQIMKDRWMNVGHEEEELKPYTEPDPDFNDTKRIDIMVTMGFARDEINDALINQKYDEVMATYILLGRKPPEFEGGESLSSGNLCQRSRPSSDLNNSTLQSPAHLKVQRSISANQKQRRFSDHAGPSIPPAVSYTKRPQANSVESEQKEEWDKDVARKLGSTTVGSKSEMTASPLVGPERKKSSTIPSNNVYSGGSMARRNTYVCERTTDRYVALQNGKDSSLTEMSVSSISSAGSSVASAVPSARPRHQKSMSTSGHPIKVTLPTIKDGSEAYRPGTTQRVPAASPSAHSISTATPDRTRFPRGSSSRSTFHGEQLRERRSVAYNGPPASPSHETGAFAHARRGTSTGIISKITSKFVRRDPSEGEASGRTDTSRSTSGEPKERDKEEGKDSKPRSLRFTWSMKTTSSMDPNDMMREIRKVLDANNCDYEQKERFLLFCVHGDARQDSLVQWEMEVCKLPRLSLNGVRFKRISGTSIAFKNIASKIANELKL
# Death-associated protein kinase 1 (Homo sapiens), sequence (P53355 whole entry, looked up): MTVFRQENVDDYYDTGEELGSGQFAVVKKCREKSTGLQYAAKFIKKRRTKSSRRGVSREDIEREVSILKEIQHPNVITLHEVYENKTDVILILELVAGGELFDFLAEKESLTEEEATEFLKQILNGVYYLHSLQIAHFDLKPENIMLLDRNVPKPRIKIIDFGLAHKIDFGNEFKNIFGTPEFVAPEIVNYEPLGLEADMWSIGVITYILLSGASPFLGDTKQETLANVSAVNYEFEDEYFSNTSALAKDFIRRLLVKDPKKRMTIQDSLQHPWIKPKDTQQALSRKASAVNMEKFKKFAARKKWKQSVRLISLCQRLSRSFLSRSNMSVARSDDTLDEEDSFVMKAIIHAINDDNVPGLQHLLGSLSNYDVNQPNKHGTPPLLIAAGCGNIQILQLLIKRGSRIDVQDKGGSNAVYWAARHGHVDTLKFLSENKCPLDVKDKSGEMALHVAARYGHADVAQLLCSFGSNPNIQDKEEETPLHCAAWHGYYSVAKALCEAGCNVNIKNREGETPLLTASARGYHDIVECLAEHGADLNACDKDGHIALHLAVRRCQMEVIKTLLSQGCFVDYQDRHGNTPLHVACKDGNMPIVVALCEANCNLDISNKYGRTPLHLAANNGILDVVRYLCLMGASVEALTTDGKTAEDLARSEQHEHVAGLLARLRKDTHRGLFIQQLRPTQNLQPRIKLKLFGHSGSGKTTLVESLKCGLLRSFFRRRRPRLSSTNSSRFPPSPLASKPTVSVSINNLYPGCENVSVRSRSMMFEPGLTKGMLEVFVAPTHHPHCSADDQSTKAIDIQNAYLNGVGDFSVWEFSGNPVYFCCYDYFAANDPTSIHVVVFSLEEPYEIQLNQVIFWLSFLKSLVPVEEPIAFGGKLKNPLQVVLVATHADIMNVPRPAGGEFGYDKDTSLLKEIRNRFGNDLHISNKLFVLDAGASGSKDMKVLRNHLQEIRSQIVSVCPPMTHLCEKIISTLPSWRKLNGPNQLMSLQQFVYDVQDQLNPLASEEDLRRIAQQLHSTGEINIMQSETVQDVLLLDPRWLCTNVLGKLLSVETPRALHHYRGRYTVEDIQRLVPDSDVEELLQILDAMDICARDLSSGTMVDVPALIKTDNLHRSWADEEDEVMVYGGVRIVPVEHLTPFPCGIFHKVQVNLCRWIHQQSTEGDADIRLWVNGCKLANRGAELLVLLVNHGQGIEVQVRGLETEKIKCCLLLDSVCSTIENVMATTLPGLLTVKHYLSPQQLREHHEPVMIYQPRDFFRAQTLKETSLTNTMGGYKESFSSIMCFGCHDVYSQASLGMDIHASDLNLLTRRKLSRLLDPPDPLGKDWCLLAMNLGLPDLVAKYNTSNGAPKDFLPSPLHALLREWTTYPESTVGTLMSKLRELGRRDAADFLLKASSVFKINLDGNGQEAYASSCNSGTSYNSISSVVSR
# Calcium/calmodulin-dependent protein kinase type II subunit alpha (Homo sapiens), sequence (Q9UQM7 whole entry): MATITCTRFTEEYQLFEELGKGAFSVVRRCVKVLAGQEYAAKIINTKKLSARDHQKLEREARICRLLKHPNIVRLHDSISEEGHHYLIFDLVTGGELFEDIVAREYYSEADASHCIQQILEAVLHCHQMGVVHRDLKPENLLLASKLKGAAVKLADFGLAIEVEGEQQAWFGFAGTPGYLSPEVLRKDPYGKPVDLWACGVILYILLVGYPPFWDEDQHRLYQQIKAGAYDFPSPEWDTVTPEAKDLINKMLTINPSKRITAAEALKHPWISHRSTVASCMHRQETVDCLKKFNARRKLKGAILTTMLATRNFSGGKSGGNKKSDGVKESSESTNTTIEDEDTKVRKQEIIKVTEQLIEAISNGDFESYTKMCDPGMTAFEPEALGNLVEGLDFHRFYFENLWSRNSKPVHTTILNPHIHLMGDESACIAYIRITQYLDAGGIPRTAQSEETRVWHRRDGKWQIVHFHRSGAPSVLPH
# MAP kinase-activated protein kinase 3 (Homo sapiens), sequence (Q16644 whole entry, looked up): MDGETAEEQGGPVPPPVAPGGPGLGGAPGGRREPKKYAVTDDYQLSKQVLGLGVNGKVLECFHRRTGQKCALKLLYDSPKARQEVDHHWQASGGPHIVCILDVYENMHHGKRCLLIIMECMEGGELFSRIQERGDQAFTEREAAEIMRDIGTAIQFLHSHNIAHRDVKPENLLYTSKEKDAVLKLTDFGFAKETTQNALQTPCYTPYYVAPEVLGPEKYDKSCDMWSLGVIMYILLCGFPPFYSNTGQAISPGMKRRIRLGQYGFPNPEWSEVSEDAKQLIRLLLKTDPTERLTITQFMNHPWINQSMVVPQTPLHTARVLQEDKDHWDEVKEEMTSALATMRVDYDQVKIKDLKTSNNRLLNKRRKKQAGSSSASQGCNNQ
# Serine/threonine-protein kinase Chk2 (Homo sapiens), sequence (O96017 whole entry): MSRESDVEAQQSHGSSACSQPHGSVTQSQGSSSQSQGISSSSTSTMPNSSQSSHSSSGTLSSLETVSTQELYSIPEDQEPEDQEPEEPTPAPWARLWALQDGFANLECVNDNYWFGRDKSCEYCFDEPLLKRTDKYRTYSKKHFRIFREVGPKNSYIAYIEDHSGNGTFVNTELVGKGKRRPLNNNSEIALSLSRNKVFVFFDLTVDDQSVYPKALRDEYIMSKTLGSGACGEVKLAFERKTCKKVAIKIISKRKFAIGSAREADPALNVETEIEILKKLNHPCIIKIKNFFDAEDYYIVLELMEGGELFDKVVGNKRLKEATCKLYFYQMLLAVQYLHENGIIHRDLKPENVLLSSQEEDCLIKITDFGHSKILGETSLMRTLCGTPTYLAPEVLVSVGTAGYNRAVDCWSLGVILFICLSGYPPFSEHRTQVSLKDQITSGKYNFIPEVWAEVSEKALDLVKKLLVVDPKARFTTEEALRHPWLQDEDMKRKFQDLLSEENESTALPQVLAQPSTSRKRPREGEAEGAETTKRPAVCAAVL
# MAP kinase-activated protein kinase 2 (Homo sapiens), sequence (P49137 whole entry, looked up): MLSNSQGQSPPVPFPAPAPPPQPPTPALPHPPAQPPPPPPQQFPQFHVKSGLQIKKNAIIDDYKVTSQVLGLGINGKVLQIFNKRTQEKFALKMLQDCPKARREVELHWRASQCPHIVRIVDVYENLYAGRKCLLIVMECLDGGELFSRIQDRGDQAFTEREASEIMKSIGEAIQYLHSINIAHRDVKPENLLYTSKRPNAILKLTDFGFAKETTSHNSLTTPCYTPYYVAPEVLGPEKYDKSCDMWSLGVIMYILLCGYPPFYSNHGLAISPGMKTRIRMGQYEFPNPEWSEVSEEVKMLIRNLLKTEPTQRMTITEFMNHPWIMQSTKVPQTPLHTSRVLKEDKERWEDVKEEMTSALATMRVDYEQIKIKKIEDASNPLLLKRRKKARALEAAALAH
SMILES,inhibition [1] [%],inhibition [2] [%],inhibition [3] [%],inhibition [4] [%],inhibition [5] [%],inhibition [6] [%],inhibition [7] [%],inhibition [8] [%],inhibition [9] [%],inhibition [10] [%],inhibition [11] [%],inhibition [12] [%],inhibition [13] [%],inhibition [14] [%],inhibition [15] [%],inhibition [16] [%],inhibition [17] [%],inhibition [18] [%],inhibition [19] [%],inhibition [20] [%]
Cc1cc(Cl)cc2c1NC(=O)C2=NNc1ccc(S(N)(=O)=O)cc1,0.96,2.57,-0.12,-0.56,-3.46,2.43,2.86,1.38,2.55,2.88,3.49,1.05,6.07,1.56,1.44,0.78,2.25,2.46,4.87,3.64
N#Cc1cccc(Nc2nccc(-c3cnn4ncccc34)n2)c1,35.4,17.8,63.4,-1.28,-0.33,3,3.73,3.25,10.6,3.73,3.93,2.04,0.56,2.34,1.6,2.17,5,6.5,15.2,2.34
COC(=O)Nc1nc2cc(Oc3ccc(NC(=O)Nc4cccc(Br)c4)cc3)ccc2[nH]1,2.07,1.97,3.53,1.41,2.33,2.14,2.72,1.92,2.2,2.43,2.38,-0.32,4.24,1.26,1.19,4.95,6.43,1.41,1.86,3.56
CN(C)CCCn1c(-c2nonc2N)nc2cnccc21,3.18,3.33,4.12,-0.84,15.5,5.63,4.94,2.39,3.79,4.9,5.9,0.05,2.05,2.54,1.94,4.24,4.17,3.64,6.1,4.25
Cc1ccc2c(-c3ccnc(Nc4cccc(C(F)(F)F)c4)n3)c(-c3ccccc3)nn2n1,1.98,2.93,5.15,1.16,3.52,-6.21,-9.83,-3.6,-3.73,-4.51,-5.56,0.64,2.53,-1.16,-0.78,15.6,27.2,1.58,4.76,-0.41
COC(=O)c1ccc2c(c1)C(=Cc1cc(Br)c(O)c(Br)c1)C(=O)N2,5.83,3.29,9.61,-0.49,4.64,9.68,14.6,8.72,20.6,9.92,-8.17,1.31,0.79,4.54,7.08,8.04,10.5,1.62,5.65,-2.9
